Reference: PubChem BioAssay
The source made the active and inactive calls.

Assays:
[1] = binders of probe aFSTL3 on microarray, primary screen, stem cell growth factor project, biochemical, small-molecule microarray, fluorescence 635/667 (AID 1064); conditions: higher = more signal;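 further: measures binding of the biotinylated anti-FSTL3 antibody to printed compounds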
[2] = binders from COS7 lysate, DM2A8 probe, primary screen, torsin A project, cell lysate, small-molecule microarray, fluorescence 635/667 (AID 1065); conditions: higher = more signal, COS7 lysate expressing mutant human TOR1A
[3] = binders of probe aFGF2 on microarray, primary screen, stem cell growth factor project, biochemical, small-molecule microarray, fluorescence 635/667 (AID 1067); conditions: higher = more signal;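 further: measures binding of biotinylated aFGF2 protein to printed compounds on slides; z-score merges feature fluorescence and signal-to-noise across triplicate slides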
[4] = binders of probe aFGF10 on microarray, primary screen, stem cell growth factor project, biochemical, small-molecule microarray, fluorescence 635/667 (AID 1071); conditions: higher = more signal;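 further: score merges 667 nm spot intensity and signal to noise from triplicate slides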
[5] = biological target: Neurogenic locus notch homolog protein 2 (Homo sapiens) (UniProt Q04721); test: Notch2 binders on small-molecule microarrays, primary screen, biochemical, small-molecule microarray, 635 nm fluorescence, stem cell growth factors (AID 1073); conditions: Notch2 binding, higher = more signal
[6] = biological target: Pro-neuregulin-1, membrane-bound isoform (Homo sapiens) (UniProt Q02297); test: NRG1 binders on small-molecule microarrays, primary screen, psychiatric disease protein project, biochemical, small-molecule microarray, fluorescence 635/667 (AID 1075); conditions: NRG1 binding, 635 nm fluorescence, higher = more signal;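 further: score combines 667 nm spot fluorescence with signal to noise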
[7] = tested on: Neuregulin-1 EGF-like domain; test: binders of neuregulin-1 EGF-like domain, primary screen, biochemical, small-molecule microarray, 635 nm fluorescence (AID 1081); conditions: small-molecule microarray binding, higher = more signal;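 further: binding of the protein to compounds printed on small-molecule microarray slides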
[8] = FRG1 promoter luciferase signal modulators, primary screen, FRG1 inhibition for FSHD, cell-based, C2C12 myotubes, firefly/Renilla luciferase, luminescence (AID 1084); conditions: higher = more signal, called active from +8 up or from −8 down
[9] = binders of probe aFST on microarray, primary screen, stem cell growth factor project, biochemical, small-molecule microarray, fluorescence 635/667 (AID 1086); conditions: higher = more signal;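 further: score merges 667 nm fluorescence with signal-to-noise of each printed compound spot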
[10] = binders of probe aHhip on microarray, primary screen, stem cell growth factor project, biochemical, small-molecule microarray, fluorescence 635/667 (AID 1087); conditions: higher = more signal;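 further: score merges spot fluorescence at 667nm with spot signal to noise ratio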
[11] = tested on: PRMT1 (protein arginine N-methyltransferase 1); test: PRMT1 binders on small-molecule microarrays, primary screen, biochemical, small-molecule microarray, 635 nm fluorescence (AID 1088); conditions: small-molecule microarray binding, higher = more signal;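 further: binding of Prmt1 protein to compounds spotted on small-molecule microarray slides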
[12] = yeast growth modulation, basal conditions, primary screen, YJM789 clinical isolate, OD600, 24 h (AID 1089);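 further: growth of clinical yeast isolate S. cerevisiae YJM 789 seeded 1000 cells per well; test concentration not given here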; conditions: S. cerevisiae YJM789 growth, higher = more signal, called active from +8 up or from −8 down
[13] = fission yeast growth modulation, primary screen, strain 972, OD600, 24 h, no modulator (AID 1090);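 further: basal condition with compound alone and no growth modifier present; test concentration not given here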; conditions: S. pombe 972 growth, higher = more signal, called active from +8 up or from −8 down
[14] = S. cerevisiae growth modulation with rapamycin, primary screen, strain BY4716, OD600, 96 h (AID 1091); conditions: higher = more signal, called active from +8 up or from −8 down; further: test concentration not given here
[15] = biological target: Torsin-1A-interacting protein 2 (Homo sapiens) (UniProt Q8NFQ8); test: LULL1 binders on small-molecule microarray, primary screen, cell lysate, human LULL1 lysate, 635/667 nm fluorescence (AID 1092); conditions: hLULL1 lysate binding, 635 nm fluorescence, higher = more signal;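 further: probe is lysate of COS7 cells overexpressing human LULL1; score merges per-feature 667 nm fluorescence with signal-to-noise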
[16] = E. coli growth modulation, two-sided OD650, primary screen, E. coli filamentation project, strain DRC41, 24 h (AID 1093); conditions: OD650, 24 h, higher = more signal, called active from +8 up or from −8 down;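 further: MC1000 strain lacking acrAB efflux and sulA so SOS filamentation is blocked; test concentration not given here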
[17] = small-molecule microarray binders of probe aLefty2, primary screen, biochemical, biotinylated probe, 635/667 nm fluorescence (AID 1094); conditions: higher = more signal;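 further: score merges spot fluorescence near 667 nm with spot signal-to-noise ratio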
[18] = tested on: Noggin (protein binding on small-molecule microarray); test: Noggin binders on small-molecule microarray, primary screen, biochemical, 635/667 nm fluorescence (AID 1095); conditions: 635 nm fluorescence, higher = more signal;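 further: score merges 667 nm feature fluorescence with signal to noise over triplicate slides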
[19] = biological target: Neurogenic locus notch homolog protein 3 (Homo sapiens) (UniProt Q9UM47); test: NOTCH3 binders on small-molecule microarray, primary screen, biochemical, 635/667 nm fluorescence (AID 1096); conditions: NOTCH3 binding, 635 nm fluorescence, higher = more signal
[20] = small-molecule microarray binders of probe aEGFR, primary screen, biochemical, biotinylated probe, 635/667 nm fluorescence (AID 1097); conditions: higher = more signal;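 further: probe is a biotinylated anti-EGFR antibody binding compounds printed on slides; score combines fluorescence near 667 nm and signal to noise of each spot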

Chain of Neurogenic locus notch homolog protein 2 (Homo sapiens) (Q04721 whole entry, looked up, canonical isoform): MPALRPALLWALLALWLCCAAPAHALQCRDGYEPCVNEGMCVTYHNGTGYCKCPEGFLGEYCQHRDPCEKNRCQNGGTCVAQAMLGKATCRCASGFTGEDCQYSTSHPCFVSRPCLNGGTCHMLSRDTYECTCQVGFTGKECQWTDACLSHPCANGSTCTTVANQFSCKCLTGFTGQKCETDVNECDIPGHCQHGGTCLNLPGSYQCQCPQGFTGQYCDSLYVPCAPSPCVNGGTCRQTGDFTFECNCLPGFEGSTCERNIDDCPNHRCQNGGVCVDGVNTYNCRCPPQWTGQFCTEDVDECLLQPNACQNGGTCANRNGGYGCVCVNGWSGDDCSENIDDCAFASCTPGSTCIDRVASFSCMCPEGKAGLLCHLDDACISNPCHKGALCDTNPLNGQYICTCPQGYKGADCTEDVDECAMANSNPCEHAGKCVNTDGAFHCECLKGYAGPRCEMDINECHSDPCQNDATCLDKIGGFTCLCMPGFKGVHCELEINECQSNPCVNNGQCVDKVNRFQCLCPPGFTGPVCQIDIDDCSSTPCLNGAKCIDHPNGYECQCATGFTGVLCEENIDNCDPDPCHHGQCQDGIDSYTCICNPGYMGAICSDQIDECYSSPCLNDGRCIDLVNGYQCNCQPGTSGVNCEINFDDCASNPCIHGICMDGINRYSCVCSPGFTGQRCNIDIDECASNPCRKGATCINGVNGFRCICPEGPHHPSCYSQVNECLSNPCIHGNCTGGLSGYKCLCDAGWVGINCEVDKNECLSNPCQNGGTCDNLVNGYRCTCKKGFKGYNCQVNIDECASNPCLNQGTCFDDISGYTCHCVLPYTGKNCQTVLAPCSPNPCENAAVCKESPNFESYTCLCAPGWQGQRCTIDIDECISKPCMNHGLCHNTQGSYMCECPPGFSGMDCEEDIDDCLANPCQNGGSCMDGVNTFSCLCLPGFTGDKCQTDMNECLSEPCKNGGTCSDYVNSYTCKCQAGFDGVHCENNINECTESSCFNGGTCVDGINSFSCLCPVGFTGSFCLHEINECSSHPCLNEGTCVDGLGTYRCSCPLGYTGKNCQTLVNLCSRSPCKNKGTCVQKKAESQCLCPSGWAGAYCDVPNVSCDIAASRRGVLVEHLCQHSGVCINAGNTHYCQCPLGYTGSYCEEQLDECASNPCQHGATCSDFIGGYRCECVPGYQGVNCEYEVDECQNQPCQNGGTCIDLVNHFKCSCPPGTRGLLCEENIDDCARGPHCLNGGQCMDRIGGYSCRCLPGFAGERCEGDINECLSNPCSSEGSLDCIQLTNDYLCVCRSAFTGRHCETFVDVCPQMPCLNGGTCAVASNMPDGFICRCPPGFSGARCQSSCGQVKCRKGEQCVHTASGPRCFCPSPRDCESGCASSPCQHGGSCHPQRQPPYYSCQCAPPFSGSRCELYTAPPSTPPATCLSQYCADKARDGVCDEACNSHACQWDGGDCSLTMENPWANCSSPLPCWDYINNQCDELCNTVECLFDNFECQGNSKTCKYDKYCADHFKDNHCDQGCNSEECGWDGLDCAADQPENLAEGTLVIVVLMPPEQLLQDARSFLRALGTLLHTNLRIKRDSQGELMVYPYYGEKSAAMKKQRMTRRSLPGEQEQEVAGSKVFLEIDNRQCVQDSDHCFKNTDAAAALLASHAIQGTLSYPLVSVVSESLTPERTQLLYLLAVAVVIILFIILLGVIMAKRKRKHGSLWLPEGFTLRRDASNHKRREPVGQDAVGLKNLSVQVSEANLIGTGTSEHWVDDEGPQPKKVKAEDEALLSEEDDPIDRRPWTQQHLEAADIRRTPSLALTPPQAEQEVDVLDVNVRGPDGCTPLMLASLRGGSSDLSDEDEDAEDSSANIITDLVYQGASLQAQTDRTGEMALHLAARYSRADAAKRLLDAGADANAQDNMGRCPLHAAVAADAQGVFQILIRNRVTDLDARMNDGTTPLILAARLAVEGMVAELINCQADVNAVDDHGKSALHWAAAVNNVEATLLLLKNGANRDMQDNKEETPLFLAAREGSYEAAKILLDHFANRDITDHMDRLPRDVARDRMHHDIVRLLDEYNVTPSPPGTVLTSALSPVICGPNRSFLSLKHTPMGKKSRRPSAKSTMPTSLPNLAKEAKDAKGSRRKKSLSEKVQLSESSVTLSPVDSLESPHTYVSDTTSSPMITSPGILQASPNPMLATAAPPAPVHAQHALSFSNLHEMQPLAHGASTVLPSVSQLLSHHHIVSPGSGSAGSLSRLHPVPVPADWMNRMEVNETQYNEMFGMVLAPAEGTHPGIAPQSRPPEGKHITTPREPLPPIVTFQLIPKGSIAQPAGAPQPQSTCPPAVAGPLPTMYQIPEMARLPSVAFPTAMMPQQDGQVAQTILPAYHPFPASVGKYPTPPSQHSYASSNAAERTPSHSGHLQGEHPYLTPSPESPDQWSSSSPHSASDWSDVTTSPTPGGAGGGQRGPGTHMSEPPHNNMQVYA
Chain of Pro-neuregulin-1, membrane-bound isoform (Homo sapiens) (Q02297 whole entry, looked up, the tested form may be a part, canonical isoform): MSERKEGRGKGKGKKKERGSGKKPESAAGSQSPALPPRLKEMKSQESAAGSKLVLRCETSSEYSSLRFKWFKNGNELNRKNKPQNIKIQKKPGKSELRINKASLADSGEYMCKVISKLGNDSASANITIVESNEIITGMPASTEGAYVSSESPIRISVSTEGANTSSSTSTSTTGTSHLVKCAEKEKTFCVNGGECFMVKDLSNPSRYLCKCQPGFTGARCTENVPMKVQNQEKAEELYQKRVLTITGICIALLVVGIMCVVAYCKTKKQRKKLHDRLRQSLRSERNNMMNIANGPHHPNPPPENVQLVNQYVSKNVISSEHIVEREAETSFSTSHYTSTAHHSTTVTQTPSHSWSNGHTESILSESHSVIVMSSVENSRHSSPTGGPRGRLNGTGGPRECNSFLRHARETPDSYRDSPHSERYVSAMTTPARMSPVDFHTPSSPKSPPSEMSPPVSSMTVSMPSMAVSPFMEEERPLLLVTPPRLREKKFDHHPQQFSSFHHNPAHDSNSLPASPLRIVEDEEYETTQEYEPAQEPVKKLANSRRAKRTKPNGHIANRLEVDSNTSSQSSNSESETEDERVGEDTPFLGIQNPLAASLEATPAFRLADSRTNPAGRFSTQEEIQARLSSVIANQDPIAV
Chain of Torsin-1A-interacting protein 2 (Homo sapiens) (Q8NFQ8 whole entry, looked up): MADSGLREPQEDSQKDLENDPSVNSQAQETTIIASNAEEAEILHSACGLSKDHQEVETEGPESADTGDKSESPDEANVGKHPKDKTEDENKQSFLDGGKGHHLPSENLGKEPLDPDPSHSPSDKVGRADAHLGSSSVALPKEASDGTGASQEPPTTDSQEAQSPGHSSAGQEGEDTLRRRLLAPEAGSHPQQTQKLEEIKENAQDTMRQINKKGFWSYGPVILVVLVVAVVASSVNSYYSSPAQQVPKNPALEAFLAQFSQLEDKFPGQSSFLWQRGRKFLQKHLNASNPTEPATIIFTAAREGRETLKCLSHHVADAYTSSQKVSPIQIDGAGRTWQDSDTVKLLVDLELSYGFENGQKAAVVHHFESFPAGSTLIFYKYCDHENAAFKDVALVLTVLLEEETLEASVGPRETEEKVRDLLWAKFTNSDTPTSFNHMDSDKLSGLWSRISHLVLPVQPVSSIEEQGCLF

Row | SMILES | composite z-score [1] | composite z-score [2] | composite z-score [3] | composite z-score [4] | composite z-score [5] | composite z-score [6] | composite z-score [7] | z-score [8] | composite z-score [9] | composite z-score [10] | composite z-score [11] | z-score [12] | z-score [13] | z-score [14] | composite z-score [15] | z-score [16] | composite z-score [17] | composite z-score [18] | composite z-score [19] | composite z-score [20]
1 | CCCC[C@H]1CN2[C@@H](CC[C@@H](C)[C@@H]2c2ccc(Br)cc2)C(=O)O1 | -0.333 | 0.389 | -0.0894 | -0.947 | 0.564 | 1.19 | 1.11 | -0.374 (inactive) | 0.253 | 0.0722 | 1.56 | 0.149 (inactive) | -16.5 (active) | -0.435 (inactive) | 1.28 | 0.0173 (inactive) | -0.109 | 0.444 | 0.728 | -0.0616
2 | CO[C@H]1COC(=O)CC=C[C@@H](C)COC(=O)[C@H]2CCCN2C(=O)CC=C[C@H]1C | -0.867 | 2.36 | -0.147 | -0.103 | -0.315 | -0.278 | 1.06 | -0.352 (inactive) | 0.0653 | 0.445 | 1.55 | 0.591 (inactive) | -0.74 (inactive) | 0.0488 (inactive) | 0.128 | 0.457 (inactive) | -0.194 | 1.86 | -0.341 | 0.0129
3 | CCOC(=O)[C@H](CC(C)C)NC(=O)CCC1CC(OC(=O)NCc2ccc3c(c2)OCO3)CC2(CCCC(COC(=O)NCc3ccccc3)O2)O1 (stereo not given in full) | -0.542 | 0.01 | -0.0667 | 0.536 | 0.375 | 0.929 | 1.12 | 1.61 (inactive) | 0.986 | -0.0994 | 0.974 | 0.177 (inactive) | 1.12 (inactive) | 0.0835 (inactive) | 1.83 | 0.314 (inactive) | -0.124 | 0.684 | 0.845 | -0.0978
4 | CCc1cc2c(nc1CC)CCN(CCC(C)=NOCC[C@@H]1C=C[C@H](OC(C)=O)[C@@H](COC(C)=O)O1)C2 | 0.325 | 1.66 | -0.103 | -0.213 | -0.0544 | -0.0974 | 0.545 | 0.485 (inactive) | 0.851 | 0.0722 | 1.54 | -0.391 (inactive) | 0.591 (inactive) | 0.521 (inactive) | 0.796 | 0.956 (inactive) | 0.251 | 1.21 | 0.546 | 0.0579
